Source: PubChem BioAssay AID1159580 (chemical genetic matrix, 2015)
Out of some 5,500 compounds screened, about 2,000 (36%) were called active. Inconclusive results (about 18%) are left out. Rule as the data show it: active = normalized growth mostly below about 0.91 (no sharp cut-off); inconclusive = no clear call, values can overlap the other calls; inactive = mostly above about 0.92. The list shows a part of the results.

Experiment: chemical genetic growth profiling, strain panel (AID 1159580);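 also: tested at 20 µM; growth read once vehicle control cultures reached saturation at 30 °C; 1 = growth at the plate median or of vehicle wells; lower values mean less growth of the strain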
Details: S. cerevisiae deletion strains, growth OD
[1] = locus YAL013W, strain DEP1, active compounds read low
[2] = locus YAL040C, strain CLN3, active compounds read low
[3] = locus YCL061C, strain MRC1 (second series), active compounds read low
[4] = locus YDR363W, strain ESC2, active compounds read low
[5] = locus YER002W, strain NOP16, active compounds read low
[6] = locus YGR078C, strain PAC10, active compounds read low
[7] = locus YJR075W, strain HOC1, active compounds read low
[8] = locus YMR263W, strain SAP30, active compounds read low
[9] = locus YNL175C, strain NOP13, active compounds read low
[10] = locus YNL197C, strain WHI3, active compounds read low
[11] = locus YNL224C, strain SQS1, active compounds read low
[12] = locus YOR083W, strain WHI5 (second series), active compounds read low
[13] = locus YPL241C, strain CIN2, active compounds read low

Measured: normalized growth

NNC(=O)c1ccc(O)cc1
inactive: [1] 0.949 | [2] 0.963 | [3] 0.991 | locus YDR150W, strain NUM1, active compounds read low 1.01 | [4] 0.99 | [5] 0.985 | [6] 0.992 | [7] 0.988 | [8] 0.986 | locus YNL153C, strain GIM3, active compounds read low 0.989 | [9] 0.994 | [10] 0.991 | [11] 0.974 | locus YNL322C, strain KRE1, active compounds read low 0.97 | [12] 1.05 | locus YPL055C, strain LGE1, active compounds read low 0.977 | [13] 0.988

CNCC(O)c1ccc(O)cc1 (configuration not stated)
inactive: [1] 1.03 | [2] 1.02 | [3] 1 | [4] 1.01 | [5] 1.02 | [6] 1.02 | [7] 1.01 | [8] 1 | locus YMR307W, strain GAS1, active compounds read low 1.04 | locus YNL128W, strain TEP1, active compounds read low 1.03 | [9] 1.02 | [10] 1.01 | [11] 0.999 | [12] 1.02 | [13] 1
